Results taken from PubChem BioAssay (NCI).
Values joined by “and” are separate entries in the source; they are usually repeats but may differ in a detail not shown here. Equal values may be shown once. Compounds without any hit were thinned out: in the full panel of roughly 83,000, 20% have a hit.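 Compound tested at a single concentration for 48 hours in 96-well plates; a percent growth value below 10 was scored as active.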 Active and inactive are the calls of the source.

system: NCI-H460 lung; assay: NCI-60 one-dose screen, 48 h (100 = growth as untreated, 0 = no growth, -100 = all killed); details: 1 µM
Procedure: Growth inhibition of the NCI-H460 human Non-Small Cell Lung tumor cell line is measured as a screen for anti-cancer activity. Cells are grown in 96 well plates and exposed to the test compound for 48 hours. Compounds are tested at a single concentration, which is 10^-5 M for most compounds. The reported endpoint is percent growth (GI% or GIPRCNT), where numbers from 0 - 100% represent growth inhibition, and numbers from -100% - 0 represent cell death. For example, a value of 40 represents 60% growth inhibition. A value of 0 means no net growth occurred over the course of the experiment. A value of -40 indicates 40% of cells at the beginning of the experiment died by the end of the experiment. A value of -100 means all cells are dead at the end of the experiment.
NCI-60 Human Tumor Cell Lines Screen was performed using the standard one-dose NCI protocol, which is described in more detail at https://dtp.cancer.gov/discovery_development/nci-60/default.htm.
Compounds with GIPRCNT values below 10 were considered active. Activity score was based on GIPRCNT using the following formula: […]
Score is 0 for GIPRCNT values of 100 or above, 50 for GIPRCNT values of 0, and 100 for GIPRCNT values of -100.

| SMILES | growth |
| --- | --- |
| CNC(=O)c1cc(Oc2ccc(CC(=O)Nc3cc(C(C)(C)C)nn3C)cc2)ccn1 | 79.4% (inactive) |

same assay, conditions: 10 µM

| SMILES | growth |
| --- | --- |
| CCc1ccccc1-n1c(N)c(C#N)c(-c2ccc(OC)c(OC)c2)c(C#N)c1=O | 121% (inactive) |
| CNC(=O)c1cc(Oc2ccc(CC(=O)Nc3cc(C(C)(C)C)nn3C)cc2)ccn1 | 66.7% (inactive) |

same assay, conditions: 10 µM unless noted

| SMILES | growth |
| --- | --- |
| Cc1cc(O)c(C(C)C)cc1S(=O)(=O)O (tested in a mixture with another compound) | 99.1% (inactive) and 1.34% (active) and 108% (inactive) |
| Nc1cc2c(cc1N)-c1ccccc1C2 | 103% (inactive) and 101% (inactive) |
| CN1C(=O)C(N=Nc2ccc([N+](=O)[O-])cc2)SC1=S (stereo not given) | 37.7% (inactive) and 45.3% (inactive) |
| OCCN1CCN(CCO)CC1 | 111% (inactive) and 98.6% (inactive) and 108% (inactive) |
| OC(COc1cccc2ccccc12)CN1CCN(c2ccc(Cl)cc2)CC1 (stereo not given) | 49% (inactive) and 95% (inactive) |
| NCCSC(C[N+](=O)[O-])c1ccccc1Cl (stereo not given) | 98.2% (inactive) |
| CN(C)CCCN1c2ccccc2Sc2ccc(Cl)cc21 | 101% (inactive) and 105% (inactive) and 100% (inactive) |
| NC(=O)NO | 106% (inactive) and 62.3% (inactive) |
| Nc1ccccc1Nc1ccccc1 | 94.5% (inactive) and 104% (inactive) |
| Nc1nc(SC/C=C/CCl)c2[nH]cnc2n1 | 105% (inactive) |
| CC(=O)Nc1cccc2c1CCCC2 | 101% (inactive) and 111% (inactive) |
| COc1c(/C(C)=N/N=c2sc(C(C)=O)nn2-c2ccc(Cl)cc2)c(Oc2ccccc2)c(OC)c2occc12 | 99.2% (inactive) and 103% (inactive) |
| CCN(CC)CCNc1ccc(C)c2sc3ccccc3c(=O)c12 (tested in a mixture with another compound) | 8.45% (active) and 5.28% (active) |
| CNc1cc(-c2cccc(OC(F)(F)F)c2)nc2ccc(N3CCCC3)cc12 | -68% (active) and -62.5% (active) and -65.4% (active) |
| S=C1SCN(Cc2ccccc2)CN1Cc1ccccc1 | 95.5% (inactive) |
| CC(C)(O)Cn1cc(-c2ccc3nc(OC4CC4)ccc3c2)c2c(N)ncnc21 | 88.5% (inactive) and 27.6% (inactive) |
| CC1CCCC(=O)O1 (stereo not given) | 104% (inactive) and 112% (inactive) |
| Cn1c(=O)c2[nH]c(CCCCCCCCc3nc4ccccc4[nH]3)nc2n(C)c1=O | 68.4% (inactive) and 73.6% (inactive) |

| SMILES | growth |
| --- | --- |
| COc1ccc2nc(Cl)cc(C)c2c1 | 100% (inactive) and 111% (inactive) |
| O=[N+]([O-])c1ccc(-n2[nH]nnc2=S)cc1 | 110% (inactive) |
| Cc1ncsc1CCO | 118% (inactive) and 106% (inactive) |
| Cc1nnc(NC/C=C/c2ccccc2)s1 | 105% (inactive) and 108% (inactive) |
| COC(=O)/C=C/c1cc(O)c2c(c1)C(C(=O)OC)C(c1ccc(O)c(O)c1)O2 (stereo not given) | 28% (inactive) and 17.7% (inactive) |
| CC(=O)C(/C=N/C(N)=O)=C(/C)O | 116% (inactive) |
| c1ccc2c(CC3=NCCN3)cccc2c1 | 108% (inactive) and 105% (inactive) |
| O=C(CCc1ccc(O)cc1)N/N=C/c1cc(Br)ccc1O | 29.7% (inactive) |
| CCN(CC)CCOc1ccc(/C=N/Nc2nc3c([nH]2)c(=O)n(C)c(=O)n3C)cc1 | 109% (inactive) and 105% (inactive) |
| OCc1ccccn1 | 105% (inactive) |
| O=C(O)CSCc1nc2ccccc2[nH]1 | 105% (inactive) |
| O=C1c2c(O)cc(O)cc2OC(c2ccc(O)c(O)c2)C1O (stereo not given) | 107% (inactive) |
| COc1cc2c(c(OC)c1OC)-c1ccc(OC)c(=O)cc1[C@@H](NC(C)=O)CC2 | 4.46% (active) and 1.09% (active) and 2.92% (active) |
| CN1CCN(CCC=C2c3ccccc3Sc3ccc(S(=O)(=O)N(C)C)cc32)CC1 | 82.7% (inactive) and 82% (inactive) |
| Cc1cc(O)c2c(c1)C(=O)c1cc(O)cc(O)c1C2=O | 98% (inactive) and 102% (inactive) |
| N#CC(C#N)=C/C=C/c1cccc([N+](=O)[O-])c1 | -7.92% (active) and -72.3% (active) |
| O=[N+]([O-])c1ccc(Oc2ccccc2)cc1 | 103% (inactive) and 102% (inactive) |

same assay, conditions: 30 µM

| SMILES | growth |
| --- | --- |
| CNC(=O)c1cc(Oc2ccc(CC(=O)Nc3cc(C(C)(C)C)nn3C)cc2)ccn1 | 80.7% (inactive) |

same assay, conditions: 100 µM

| SMILES | growth |
| --- | --- |
| CCc1ccccc1-n1c(N)c(C#N)c(-c2ccc(OC)c(OC)c2)c(C#N)c1=O | 30.1% (inactive) |
